Laboratory results from PubChem BioAssay (NCATS).
Results filed as inconclusive are left out. Entries that show only a call come without a potency. The source made the active and inactive calls. The call rests on the fitted dose curve; in most records, active means well fitted inhibition curve with a large enough effect; inconclusive means small, poorly fitted or top-dose-only effect; inactive means no such curve, though single readings can be large or run the other way. Where a SMILES comes first, the peptide text is derived from it. The star is where a group is joined. βNA = c1ccc2cc(N*)ccc2c1; Cbz = O=C(OCc1ccccc1)*
Potency means the concentration at half of the fitted maximal effect.

These compounds were tested on Zika virus NS2B-NS3 protease (unlinked complex) (assay: Primary screen GU Rhodamine qHTS for Zika virus inhibitors: Unlinked NS2B-NS3 protease assay (AID 1347159; further: nearly all actives have a fitted effect of over 60% in size)). Conditions: Recombinant ZIKV NS2B-NS3 protease, Rhodamine110 substrate fluorescence; series mostly up to 107 µM.
How it was run: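 Percent inhibition derives from the 15-min fluorescence change (ex 480, em 540 nm), normalized to no-enzyme and no-inhibitor wells. Reactions contained 25 nM NS2B-NS3 complex and 1.5 microM substrate in 10 mM Tris-HCl pH 8.0.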
For Cc1c(F)cc(C(=O)NC2CC2)cc1-c1ccc(C(=O)NCC(C)(C)C)cn1, the Potency was “inactive”. With COc1cc(CCCO)ccc1O[C@@H]1O[C@H](CO)[C@@H](O)[C@H](O)[C@H]1O the Potency was “inactive”. For CC1(C)O[C@H]2CC(=O)OC[C@@]23C1=C(O)C(=O)[C@]1(C)C3CC[C@@]2(C)[C@H](c3ccoc3)OC(=O)[C@H]3O[C@]321 (some centres undefined), the Potency was “inactive”. With CC/C=C/C(O)C(O)C1=C(C)C(=O)C2(O1)C(=O)NC(OC)(C(=O)c1ccccc1)C2O (centres undefined) the Potency was “inactive”. With COc1cc(/C=C/C(=O)O[C@H]2C[C@@H]3C(C(=O)O)=CO[C@@H](O[C@@H]4O[C@H](CO)[C@@H](O)[C@H](O)[C@H]4O)[C@@H]3[C@H]2C)ccc1O the Potency was “inactive”. With CC(=O)O[C@@H]1[C@H](O[C@@H]2O[C@H](CO)[C@@H](O)[C@H](O)[C@H]2O)[C@@H](O[C@@H]2O[C@@H](C)[C@H](O)[C@@H](O[C@@H]3O[C@H](CO)[C@@H](O)[C@H](O)[C@H]3O)[C@H]2O)[C@H](OC(=O)[C@]23CCC(C)(C)C[C@H]2C2=CCC4[C@@]5(C)C[C@H](O)[C@H](O[C@@H]6O[C@H](C(=O)O)[C@@H](O)[C@H](O)[C@H]6O)[C@@](C)(C(=O)O)C5CC[C@@]4(C)[C@]2(C)CC3)O[C@@H]1C (some centres undefined) the activity change, negative = inhibition was 16.2% [at 19.1 µM] (inactive). In the case of CC(C)CC(NC(=O)OCc1ccccc1)C(=O)NC(CC(C)C)C(=O)NC(CCC(=O)O)C(=O)Nc1ccc2ccccc2c1 (stereo not drawn) (Cbz-Leu-Leu-Glu-βNA; configuration not given here), the Potency is reported as 11.2 µM (active). For COC(=O)C1=CO[C@@H](O[C@@H]2O[C@H](CO)[C@@H](O)[C@H](O)[C@H]2O)/C(=C\CO)[C@@H]1CC(=O)OCCc1ccc(O)cc1, the Potency was “inactive”. With C/C=C(\C)C(=O)O[C@H]1C=CC(=O)O[C@H]1/C=C/[C@H](O)[C@@H](C)O the Potency was “inactive”. COC(=O)C(CC1(O)c2ccccc2N2C(=O)C(CC(C)C)NC21)n1cnc2ccccc2c1=O (centres undefined) was tested, and the Potency was “inactive”. For CC(C)=CCC[C@@](C)(O)[C@H]1CC[C@]2(C)[C@@H]1[C@H](O)CC1[C@@]3(C)CC[C@H](O[C@@H]4O[C@H](CO)[C@@H](O)[C@H](O)[C@H]4O[C@@H]4O[C@H](CO)[C@@H](O)[C@H](O)[C@H]4O)C(C)(C)[C@@H]3CC[C@]12C (some centres undefined), the Potency was “inactive”. COc1cc(C)c(C(=O)O[C@@H]2[C@H](O)[C@@H](CO)O[C@H]2n2ccc(=O)[nH]c2=O)c(OC)c1 was tested, and the Potency was “inactive”. With NC[C@H]1CCC[C@@H](CNC(=O)[C@@H](Cc2c[nH]c3ccccc23)NC(=O)N2CCC3(C=Cc4ccccc43)CC2)C1 the Potency was “inactive”. CC(C)=CC1C[C@](C)(O)[C@@H]2[C@H]3CCC4[C@@]5(C)CC[C@H](O[C@@H]6OC[C@H](O)[C@H](O[C@@H]7O[C@H](CO[C@@H]8O[C@H](CO)[C@@H](O)[C@H](O)[C@H]8O)[C@@H](O)[C@H](O)[C@H]7O)[C@H]6O[C@@H]6O[C@@H](C)[C@H](O)[C@@H](O)[C@H]6O)C(C)(C)[C@@H]5CC[C@@]4(C)[C@@]34CO[C@@]2(C4)O1 (some centres undefined) was tested, and the Potency was “inactive”. In the case of C[C@]12CC/C(=N\OCC(=O)O)C=C1CC[C@@H]1[C@@H]2[C@@H](O)C[C@@]2(C)[C@H]1CC[C@]2(O)C(=O)CO, the Potency is reported as “inactive”. For CC1(C)COC(=O)[C@@H]1O[C@@H]1O[C@H](CO)[C@@H](O)[C@H](O)[C@H]1O, the Potency was “inactive”. COC(=O)C(CC1CCCC1)c1ccc(S(C)(=O)=O)cc1 (centres undefined) was tested, and the Potency was “inactive”. CC1(C)OC(=O)C=C[C@@]2(C)C1CC(=O)[C@]1(C)C2CC[C@@]2(C)[C@H](c3ccoc3)OC(=O)[C@H]3O[C@]321 (some centres undefined) was tested, and the Potency was “inactive”. In the case of CC1(C)[C@H]2C[C@H](C/C=C\CCCC(=O)O)[C@@H](NC(=O)c3csc4ccc(O)cc34)[C@@H]1C2, the Potency is reported as 14.1 µM (active). O=C(O)/C=C/c1ccc2occc2c1O[C@@H]1O[C@H](CO)[C@@H](O)[C@H](O)[C@H]1O was tested, and the Potency was “inactive”. COc1cc(C(=O)OC[C@H]2O[C@@H](OC(C)(C)C(=O)O)[C@H](O)[C@@H](O)[C@@H]2O)cc(OC)c1O was tested, and the Potency was “inactive”. For C=CC(C)(O)C1CC2C3(C)CCCC(C)(C)C3C(O)C(O)C2(C)O1 (centres undefined), the Potency was “inactive”. CC(=O)NC(Cc1c[nH]c2ccccc(=O)c12)C(=O)O (centres undefined) was tested, and the Potency was 22.4 µM (active). With COc1ccc(CCC(=O)c2c(O)cc(O[C@@H]3O[C@H](CO)[C@@H](O)[C@H](O)[C@H]3O[C@@H]3O[C@@H](C)[C@H](O)[C@@H](O)[C@H]3O)cc2O)cc1O the Potency was “inactive”. FC(F)(F)Oc1ccc(-c2ccc3nnc(C(F)(F)F)n3c2)cc1 was tested, and the Potency was “inactive”. COc1cc2c(cc1O)CC(O)(CO)C(CO)C2c1ccc(OC2OC(CO)C(O)C(O)C2O)c(OC)c1 (centres undefined) was tested, and the Potency was “inactive”. With COc1cc(O)cc(O[C@@H]2O[C@H](CO)[C@@H](O[C@@H]3OC[C@](O)(CO)[C@H]3O)[C@H](O)[C@H]2O)c1OC the Potency was “inactive”. C[C@@H]1O[C@@H](O[C@@H]2\C=C/C=C\C=C/C=C\C[C@H](C)OC(=O)/C=C\[C@H]3O[C@@H]3C[C@H](O)C[C@]3(O)C[C@@H](O)[C@@H](C(=O)O)[C@H](C2)O3)[C@H](O)[C@H](N)[C@@H]1O was tested, and the Potency was “inactive”. In the case of O=C(O)c1ccc(NC(=O)[C@H](CC2CCCC2)n2cnc(C(F)(F)F)c2)nc1, the Potency is reported as “inactive”.
